An excerpt weighted towards active compounds, which were near 21% of everything screened.
IL-1B inflam inh – inflammasome signaling inhibition, IL-1 beta readout; activity change, % at 57.5 µM; THP-1 LPS/ATP IL-1B secretion, AlphaLISA, 16 h; hits give low values; actives 4.7% (n = 360,000); in the data active means activity change below about -50%; inconclusive means mostly about -30% to -49%
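THP-1 cells pretreated 1 hr with compounds (up to 57.5 uM final), then stimulated with LPS (250 ng/mL final) plus ATP (1.25 mM final); secreted IL-1B measured by AlphaLISA after 16 hr, decreased signal indicating inhibition.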
TDP1 cell CPT – growth inhibition of DT40 Tdp1-/-;hTDP1 cells with camptothecin (screen for TDP1 inhibitors). actives 12% (n = 420,000). chicken DT40 Tdp1-/-;hTDP1 cells + 20 nM CPT, ATP luminescence, 48 h. Potency, µM (highest dose often 46.2 µM), most hits filed as inhibitors; further: nearly all actives have a fitted effect of over 55% in size
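Cell growth measured by CellTiter-Glo luminescence after a minimum 48 h, 37 C compound exposure with 20 nM CPT in Tdp1-knockout DT40 cells stably expressing hTDP1, seeded 400/well; qHTS titration format.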
DT40 TDP1 no CPT – qHTS for Inhibitors of human tyrosyl-DNA phosphodiesterase 1 (TDP1): qHTS in cells in absence of CPT | DT40 Tdp1-/- hTDP1 cells, no CPT, ATP luminescence, 48 h | Potency, µM (titrated, usually from 46.2 µM), actives largely listed as inhibitors | actives 15% (n = 420,000); further: nearly all actives have a fitted effect of over 55% in size
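Seeded 400 DT40-hTDP1 cells/well (vehicle DMSO, no 20 nM CPT); pinned compounds; ≥48 hr at 37 °C; CellTiter-Glo luminescence as viability measure.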
DRD3 agonist – D3 dopamine receptor (human) agonism; P35462; D3R DiscoveRx beta-arrestin cells, luminescence, 90 min; max activation, %; actives 0.58% (n = 410,000); in the data active means max activation above about 30%
Target sequence (P35462 whole entry, looked up): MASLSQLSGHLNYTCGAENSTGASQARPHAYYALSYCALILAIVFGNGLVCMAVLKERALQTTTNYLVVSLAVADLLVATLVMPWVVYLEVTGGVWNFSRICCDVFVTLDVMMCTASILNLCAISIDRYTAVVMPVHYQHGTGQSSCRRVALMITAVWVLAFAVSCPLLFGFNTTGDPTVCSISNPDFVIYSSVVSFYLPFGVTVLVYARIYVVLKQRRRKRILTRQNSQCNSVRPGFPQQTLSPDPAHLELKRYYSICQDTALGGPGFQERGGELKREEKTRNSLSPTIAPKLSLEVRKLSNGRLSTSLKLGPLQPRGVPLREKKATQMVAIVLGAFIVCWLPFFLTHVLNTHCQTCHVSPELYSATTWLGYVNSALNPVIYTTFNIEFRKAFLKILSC
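Agonist mode: compounds and dopamine controls were applied to plated cells for 90 min at 37 degrees C after an overnight attachment at 1500 cells/well. Luminescent read-out followed 30 - 60 minutes at room temperature with DiscoveRx detection reagent.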
ClpP mod – qHTS Assay for Activators of ClpP. purified B. subtilis ClpP, FRET peptide cleavage, 20 min. ATP-dependent Clp protease proteolytic subunit (Bacillus subtilis (strain 168)), P80244. Potency, µM (doses to about 57.5 µM). actives 1.9% (n = 340,000); active means well fitted falling curve with a large enough effect; inconclusive means small, poorly fitted or top-dose-only effect; inactive means no such curve, though single readings can be large or run the other way; further: the source files actives as falling curves though it sought activators and does not explain the sign; nearly all actives have a fitted effect of over 65% in size
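ClpP 10 microg/mL final, pH 8 Tris/KCl buffer with BSA, glycerol, Tween-20; compound pinned in; FRET-FV substrate; RT 20 min; Ex320/Em430; ΔFRET vs ADEP 5.8 microM, DMSO, no enzyme.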
D3 antag – blocks the human D3 dopamine receptor | actives 2.5% (n = 360,000) | D3R cells, DiscoveRx beta-arrestin luminescence, antagonist mode; hits give low values | max response, negative = inhibition, %; in the data active means max response below about -50%; inconclusive means no clear call, values can overlap the other calls
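Cells expressing the human receptor were seeded at 1500 cells/well, incubated overnight at 37 degrees C in 5% CO2, then exposed to library compounds with dopamine controls for 90 minutes at 37 degrees C before luminescent detection.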
Hits are given with their value; i = inactive; ? = inconclusive; nt = no result given. Unless noted, the call rests on the fitted dose curve; in most records, active means well fitted inhibition curve with a large enough effect; inconclusive means small, poorly fitted or top-dose-only effect; inactive means flat fitted curve, though single readings scatter.

SMILES	IL-1B inflam inh	TDP1 cell CPT	DT40 TDP1 no CPT	DRD3 agonist	ClpP mod	D3 antag
COc1ccccc1-n1cnc2c(c1=O)c1nc3ccccc3nc1n2CCc1ccccc1	i	20.6µM	16.4µM	i	i	i
Cc1ccc(-n2nnnc2SCC(=O)c2c(N)n(C3CC3)c(=O)[nH]c2=O)c(C)c1	i	?	?	i	i	i
c1ccc(-c2ccccc2OCCCCN2CCCCC2)cc1	-63	?	16µM	i	i	-71
O=C1NCCCCC1NS(=O)(=O)c1ccc(Cl)cc1 (stereo not drawn)	i	i	i	i	i	i
Cc1ccc(S(=O)(=O)NCCC(=O)NNC(=O)c2ccccc2Cl)cc1C	i	i	i	i	i	i
CCCCCn1c(CCCNC(=O)c2ccc(Cl)cc2)nc2ccccc21	nt	?	16.4µM	i	i	nt
CN1CCN(C(=O)/C(=C/c2cn(S(=O)(=O)N(C)C)c3ccccc23)NC(=O)c2ccccc2)CC1	?	i	i	i	i	i
CC(=O)N1CCc2cc(NC(=O)C3(C)CCN3Cc3ccccc3OC(F)F)ccc21 (stereo not drawn)	i	25.9µM	18.4µM	i	i	i
O=C1N=c2ccc([N+](=O)[O-])cc2=C1c1sc(=O)[nH]c1O	i	?	?	i	nt	i
Cc1ccc(-c2ccc(/C=N/NC(=O)Cc3nnc(N)s3)o2)cc1Cl	i	?	i	i	i	i
CN(CCC1CCOCC1)C(=O)C1CCC(=O)N(CCc2cccc(F)c2)C1 (stereo not drawn)	i	i	i	i	i	i
CCOc1ccccc1NC(=O)Cn1nnc2sc(-c3ccccc3)cc2c1=O	nt	i	?	i	i	nt
O=C(NCCc1ccc(F)cc1)c1coc(=O)c(Br)c1	-91	0.13µM	0.92µM	i	i	i
CC(C)(C)CC(C)(C)NCC(O)COc1c(F)cc(Br)cc1F (stereo not drawn)	?	?	23µM	i	i	?
Cc1cccc(N(C)c2nc3ccc(C)cc3n3cnnc23)c1	nt	?	16µM	i	i	nt
CCCn1c(=O)c(C(=O)Nc2ccccc2C(=O)OCC)c(O)c2ccccc21	i	?	?	37	i	i
Cc1c(C(=O)c2ccc(N(C)C)cc2)c2ccccn2c1CCC#N	-73.3	i	?	i	nt	i
CCc1ccc(-c2nc(-c3cc4ccccc4oc3=O)sc2C)cc1	nt	i	i	i	i	nt
Cc1ccc(SCC(=O)NC(=O)NCc2ccccc2)c(C)c1	i	i	i	i	35µM	i
CCOC(=O)C1CN(C(=O)OCC)CC1=NNC(N)=O (stereo not drawn)	i	i	i	i	i	i
COc1cc(/C=N/NC(=O)C(=O)NCc2ccco2)cc(Br)c1O	i	i	i	i	nt	i
O=[N+]([O-])c1ccc(O)c(/C=N/n2c(CO)nc3ccccc32)c1	i	i	i	i	i	-54
CC(=O)Nc1ccc(-c2csc(NC(=O)C3CCN(S(=O)(=O)c4cccs4)CC3)n2)cc1	i	16µM	8.2µM	i	i	i
Clc1ccc(OCCn2cnc3ccccc32)cc1	i	23µM	18µM	i	i	i
CCOc1ccc(CCNC(=O)Cn2nnc(-c3ccccc3)n2)cc1OCC	nt	nt	nt	i	i	nt
COc1ccccc1N1CCN(c2nc(-c3ccc(C)cc3)nc3ccccc23)CC1	nt	23.1µM	23.1µM	i	i	nt
CC(C)(C)C(=O)Nc1ccc(-c2cn3ccsc3n2)cc1	i	14.1µM	?	i	i	i
CCOC(=O)c1c(-c2ccc(C)cc2C)csc1NC(=O)c1ccccc1Cl	nt	?	?	i	?	nt
CC(=O)Nc1cc(-c2cccc(C(=O)N(C)C)c2)cn2c(-c3ccc(F)c(Cl)c3)cnc12	i	?	?	i	?	i

Screening data (PubChem BioAssay)
